# In publication PMC11062922 (Nature Chemical Biology, 2023):
# Like-named read-outs stand apart in the source and are kept apart here.
# What was measured:
# Design in all cases: species or system human, MV4-11 + K-562 + COLO205 + SK-N-BE2 + OVCAR-8
# [1] = test system: ADCK1; conditions: read-out: apparent Kd; compound concentrations: 100 nM and 1000 nM (sheet 'Samples'), CATDS: 6.3645310719154996E-2; n = 1
# [2] = test system: FLT3; conditions: read-out: apparent Kd; compound concentrations: 100 nM and 1000 nM (sheet 'Samples'), CATDS: 0.35383441234921298; n = 1
# [3] = test system: JAK2; conditions: read-out: apparent Kd; compound concentrations: 100 nM and 1000 nM (sheet 'Samples'), CATDS: 0.243308820463081; n = 1
# [4] = test system: LIMK1; conditions: read-out: apparent Kd; compound concentrations: 100 nM and 1000 nM (sheet 'Samples'), CATDS: 6.0612482504371901E-2; n = 1
# [5] = test system: LYN; conditions: read-out: apparent Kd; compound concentrations: 100 nM and 1000 nM (sheet 'Samples'), CATDS: 6.5965838221970899E-2; n = 1
# [6] = test system: MAPK14; conditions: read-out: apparent Kd; compound concentrations: 100 nM and 1000 nM (sheet 'Samples'), CATDS: 7.0797769182365994E-2; n = 1
# [7] = test system: MTOR; conditions: read-out: apparent Kd; compound concentrations: 100 nM and 1000 nM (sheet 'Samples'), CATDS: 8.3808219559409397E-2; n = 1
# [8] = test system: PIK3CD; conditions: read-out: apparent Kd; compound concentrations: 100 nM and 1000 nM (sheet 'Samples'), CATDS: 0.184193400818676; n = 1
# [9] = test system: PRKACG; conditions: read-out: apparent Kd; compound concentrations: 100 nM and 1000 nM (sheet 'Samples'), CATDS: 7.8396451474863002E-2; n = 1
# [10] = test system: PRKDC; conditions: read-out: apparent Kd; compound concentrations: 100 nM and 1000 nM (sheet 'Samples'), CATDS: 6.9640678326095301E-2; n = 1
# [11] = test system: RET; conditions: read-out: apparent Kd; compound concentrations: 100 nM and 1000 nM (sheet 'Samples'), CATDS: 7.1676948179133407E-2; n = 1
# [12] = test system: T1, T10; conditions: read-out: apparent Kd; compound concentrations: 100 nM and 1000 nM (sheet 'Samples'), CATDS: 5.8337212061708103E-2; n = 1
# T1 construct: gene NAT10
# [13] = test system: ADCK3; conditions: read-out: apparent Kd, compound concentrations: 100 nM and 1000 nM (sheet 'Samples'), n = 1
# [14] = test system: AKT3; conditions: read-out: apparent Kd, compound concentrations: 100 nM and 1000 nM (sheet 'Samples'), n = 1
# [15] = test system: MAP2K5; conditions: read-out: apparent Kd; compound concentrations: 100 nM and 1000 nM (sheet 'Samples'), CATDS: 0.16534591084459199; n = 1
# [16] = test system: NQO1; conditions: read-out: apparent Kd, compound concentrations: 100 nM and 1000 nM (sheet 'Samples'), n = 1
# [17] = test system: TNK1; conditions: read-out: apparent Kd; compound concentrations: 100 nM and 1000 nM (sheet 'Samples'), CATDS: 0.23807616191270001; n = 1
# [18] = test system: AKT1; conditions: read-out: apparent Kd; compound concentrations: 100 nM and 1000 nM (sheet 'Samples'), CATDS: 7.0300825665370006E-2; n = 1
# [19] = test system: AKT2; conditions: read-out: apparent Kd; compound concentrations: 100 nM and 1000 nM (sheet 'Samples'), CATDS: 7.1049746121653101E-2; n = 1
# [20] = test system: CAMK4; conditions: read-out: apparent Kd; compound concentrations: 100 nM and 1000 nM (sheet 'Samples'), CATDS: 6.2704005161184906E-2; n = 1
# [21] = test system: CSNK1A1; conditions: read-out: apparent Kd; compound concentrations: 100 nM and 1000 nM (sheet 'Samples'), CATDS: 6.8994714696940407E-2; n = 1
# [22] = test system: MAP2K1; conditions: read-out: apparent Kd; compound concentrations: 100 nM and 1000 nM (sheet 'Samples'), CATDS: 7.1306793514003305E-2; n = 1
# [23] = test system: MAP2K2; conditions: read-out: apparent Kd; compound concentrations: 100 nM and 1000 nM (sheet 'Samples'), CATDS: 7.3872380173305399E-2; n = 1
# [24] = test system: MAPK9; conditions: read-out: apparent Kd; compound concentrations: 100 nM and 1000 nM (sheet 'Samples'), CATDS: 6.4176537599483302E-2; n = 1
# [25] = test system: PIM2; conditions: read-out: apparent Kd; compound concentrations: 100 nM and 1000 nM (sheet 'Samples'), CATDS: 7.6487231298609404E-2; n = 1
# [26] = test system: PYGL; conditions: read-out: apparent Kd; compound concentrations: 100 nM and 1000 nM (sheet 'Samples'), CATDS: 6.9677029727435405E-2; n = 1
# [27] = test system: RIOK2; conditions: read-out: apparent Kd; compound concentrations: 100 nM and 1000 nM (sheet 'Samples'), CATDS: 6.63813283152343E-2; n = 1
# [28] = test system: SMC4; conditions: read-out: apparent Kd; compound concentrations: 100 nM and 1000 nM (sheet 'Samples'), CATDS: 6.4174106680799994E-2; n = 1
compound,measurement,setting,value
CN(c1ccc(NC(=O)Nc2cc(C(F)(F)F)ccc2F)cc1)c1ccnc(Nc2ccc(S(N)(=O)=O)cc2)n1 [GW809893X],potency estimated from few doses,[1],1370 nM
same,potency estimated from few doses,[2],36.1 nM
same,potency estimated from few doses,[3],65 nM
same,potency estimated from few doses,[4],1630 nM
same,potency estimated from few doses,[5],1210 nM
same,potency estimated from few doses,[6],973 nM
same,potency estimated from few doses,[7],610 nM
same,potency estimated from few doses,[8],107 nM
same,potency estimated from few doses,[9],728 nM
same,potency estimated from few doses,[10],1020 nM
same,potency estimated from few doses,[11],938 nM
same,potency estimated from few doses,[12],1880 nM
COc1cc2nccc(Nc3cccc(Oc4ccccc4)c3)c2cc1OC.Cl [GW284543A],potency estimated from few doses,[13]; CATDS: 0.252282452250228,949 nM
same,potency estimated from few doses,[14]; CATDS: 0.185918724063731,1710 nM
same,potency estimated from few doses,[15],2260 nM
same,potency estimated from few doses,[16]; CATDS: 0.18486916507509299,1730 nM
same,potency estimated from few doses,[17],1050 nM
O=C(Nc1cccc(-c2nn3ccccc3c2-c2ccnc(Nc3cccc(F)c3)n2)c1)c1c(F)ccc(F)c1Cl [GSK357952A],potency estimated from few doses,[13]; CATDS: 1,131 nM
O=C(NC1CCN(c2ccnc(Nc3ccc(F)cc3)n2)C1)c1cc2ccccc2s1 (centres unmarked) [GSK1379716A],potency estimated from few doses,[13]; CATDS: 8.9568558281788502E-2,1140 nM
same,potency estimated from few doses,[18],1780 nM
same,potency estimated from few doses,[19],1740 nM
same,potency estimated from few doses,[14]; CATDS: 7.9002074728764499E-2,1420 nM
same,potency estimated from few doses,[20],2280 nM
same,potency estimated from few doses,[21],1850 nM
same,potency estimated from few doses,[22],1730 nM
same,potency estimated from few doses,[23],1610 nM
same,potency estimated from few doses,[24],2160 nM
same,potency estimated from few doses,[16]; CATDS: 8.1829364824624801E-2,1330 nM
same,potency estimated from few doses,[25],1500 nM
same,potency estimated from few doses,[26],1810 nM
same,potency estimated from few doses,[27],2010 nM
same,potency estimated from few doses,[28],2160 nM
